Data as given in the supplement of paper PMC3545927.
Some of the results follow. The true hit rate is not given.

B1: HC1859 (peptide)
chain: CATPPCSGSWAGNASASA
B2: HC522 (peptide)
chain: CAFLLLADARAGNASASA
B3: HC972 (peptide)
chain: CAPLLYRLGAAGNASASA
B4: HC1440 (peptide)
chain: CAMAKNEVFCAGNASASA
B5: HC312 (peptide)
chain: CAGCNCSIYPAGNASASA
B6: FS-805 (peptide)
chain: CAITARYHRDAGNASASA
B7: FS-1537 (peptide)
chain: CAIVARNHRDAGNASASA
B8: FS-1604 (peptide)
chain: CAPWNRKNRQAGNASASA
B9: HC1913 (peptide)
chain: CATTPCSGRWAGNASASA
B10: FS-1400 (peptide)
chain: CARKPKRKRWAGNASASA
B11: FS-1456 (peptide)
chain: CAGKRRSRRQAGNASASA
B12: FS-193 (peptide)
chain: CASKRRDKRWAGNASASA
B13: FS-1261 (peptide)
chain: CARKPRVKRPAGNASASA
B14: FS-3138 (peptide)
chain: CASSRRDSSWAGNASASA
B15: FS-1337 (peptide)
chain: CAHKHRSNRQAGNASASA

Biological target: furin, P09958
Sequence (P09958 whole entry): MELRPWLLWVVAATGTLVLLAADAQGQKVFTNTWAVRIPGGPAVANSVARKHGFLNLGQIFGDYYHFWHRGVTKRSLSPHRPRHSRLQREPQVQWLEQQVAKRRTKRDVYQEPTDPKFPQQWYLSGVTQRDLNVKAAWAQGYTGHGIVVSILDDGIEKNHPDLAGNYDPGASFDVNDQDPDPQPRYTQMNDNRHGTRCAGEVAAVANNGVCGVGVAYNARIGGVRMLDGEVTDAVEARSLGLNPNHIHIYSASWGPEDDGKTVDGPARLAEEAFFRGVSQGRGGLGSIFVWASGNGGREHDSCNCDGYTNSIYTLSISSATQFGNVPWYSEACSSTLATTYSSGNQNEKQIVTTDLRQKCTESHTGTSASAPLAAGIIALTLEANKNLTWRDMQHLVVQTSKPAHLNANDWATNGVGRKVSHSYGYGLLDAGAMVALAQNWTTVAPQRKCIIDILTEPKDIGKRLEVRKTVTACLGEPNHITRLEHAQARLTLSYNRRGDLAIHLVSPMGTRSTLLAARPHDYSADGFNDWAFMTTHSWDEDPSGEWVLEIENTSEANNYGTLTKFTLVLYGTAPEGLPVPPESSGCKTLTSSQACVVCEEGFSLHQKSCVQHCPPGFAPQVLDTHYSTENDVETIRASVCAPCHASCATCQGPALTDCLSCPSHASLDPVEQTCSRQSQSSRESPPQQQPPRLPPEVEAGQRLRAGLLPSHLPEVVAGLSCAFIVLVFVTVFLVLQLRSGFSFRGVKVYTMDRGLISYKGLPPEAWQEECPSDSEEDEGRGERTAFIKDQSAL
Experiment: furin cleavage Z-score vs untreated control; higher = more cleavage, active = 3.5 or more, inactive = 1 or less, 8 variable residues between constant flanks
How it was run: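 Abundance of DNA freed from bead-bound 8-mer peptide–cDNA fusions by purified furin was measured as sequencing read counts after PCR adapter tagging. Cutting ran 7.5, 15 or 30 min in 0.01 ml of 50 mM HEPES pH 7.5 with CaCl2 and NaCl at 1:10 enzyme:substrate. The cleavage Z-score expresses these log counts against furin-free reactions after lowess adjustment and median absolute deviation scaling.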

Sequence | furin cleavage Z-score (7.5 min) | furin cleavage Z-score (15 min) | furin cleavage Z-score (30 min)
B1 | -0.56 (inactive) | -0.533 (inactive) | -0.721 (inactive)
B2 | -0.934 (inactive) | -0.696 (inactive) | -0.66 (inactive)
B3 | 0.619 (inactive) | -1.01 (inactive) | 0.0559 (inactive)
B4 | 0.471 (inactive) | 0.162 (inactive) | 0.531 (inactive)
B5 | 0.264 (inactive) | -0.894 (inactive) | 0.418 (inactive)
B6 | 2.27 | 3.38 | 4.17 (active)
B7 | 4.29 (active) | 3.17 | 2.88
B8 | -0.25 (inactive) | 0.846 (inactive) | 3.14
B9 | -1.94 (inactive) | 0.288 (inactive) | -0.595 (inactive)
B10 | 8.47 (active) | 10.9 (active) | 7.59 (active)
B11 | 9.9 (active) | 10.6 (active) | 6.67 (active)
B12 | 8.33 (active) | 9.38 (active) | 9.36 (active)
B13 | 1.31 | 0.832 (inactive) | 1.57
B14 | -0.452 (inactive) | -0.483 (inactive) | -0.978 (inactive)
B15 | 1.05 | 3.88 (active) | 1.67
